From PubChem BioAssay (NCI)
About 83,000 compounds went through this panel and 20% of them were active in at least one assay; those are over-represented in the sample as a whole.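 Step 1: grow cells in 96-well plates. Step 2: add test compound at a single concentration. Step 3: incubate 48 h. Step 4: record percent growth.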 Unmarked numbers belong to inactive results. Active and inactive are the calls of the source. How the source made its calls: active means growth percent below 10; inactive means the rest.

How the values were obtained:
Assay in all cases: NCI-60 one-dose screen, 48 h (100 = growth as untreated, 0 = no growth, -100 = all killed)
Settings in all cases: 10 µM unless noted
[1] = test system: HCT-15 colon
[2] = test system: HT29 colon
[3] = test system: SNB-75 CNS
[4] = test system: SNB-19 CNS
[5] = test system: PC-3 prostate
[6] = test system: SK-MEL-5 melanoma
[7] = test system: UACC-62 melanoma
[8] = test system: LOX IMVI melanoma
[9] = test system: SK-MEL-28 melanoma
[10] = test system: U251 CNS

| SMILES | growth [1] | growth [2] | growth [3] | growth [4] | growth [5] | growth [6] | growth [7] | growth [8] | growth [9] | growth [10] |
| --- | --- | --- | --- | --- | --- | --- | --- | --- | --- | --- |
| O=C(Cc1c(F)cccc1Cl)Nc1ccc(S(=O)(=O)Nc2ncccn2)cc1 | 104% | 120% | 110% | 96% | 100% | 100% | 107% | 92.9% | 122% | – |
| O=S(=O)(NCCCNc1nccc(-c2c(-c3ccc(F)c(O)c3)nc3sccn23)n1)c1ccc(Cl)cc1 | 82.7% | 70.1% | 122% | 115% | 58.7% | – | 6.74% (active) | 45.5% | 23.3% | 84.5% |
| CC(C)(C)c1cc(-c2nc3ccc(N4CCN(CCO)CC4)cc3[nH]2)cc(C(C)(C)C)c1O | -14.4% (active) | 4.47% (active) | 67.2% | 74% | 58.3% | 74% | 26.7% | -35.5% (active) | 61.2% | – |
| Cc1cc(Nc2nc(-c3ccc(F)cc3)nc3ccccc23)n[nH]1 | 33.9% | 22.5% | -21% (active) | 80.2% | 56.5% | 73.7% | – | 32.6% | 56.3% | – |
| Nc1c(C(=O)Nc2cccc(C(F)(F)F)c2)sc2nc3c(cc12)C(O)CCC3 (stereo not given) | 36.7% | 17.7% | -6.78% (active) | 86.8% | 23.4% | 25.7% | 41.4% | 47.8% | 49% | – |
| COC1=CC(c2ccc[nH]2)=N/C1=C\c1[nH]c(C)c(C(=O)CCC(=O)Oc2ccc3c(c2)CCC2C3CC[C@]3(C)[C@@H](O)CC[C@@H]23)c1C (stereo not given in full) | -48% (active) | 6.68% (active) | 12.1% | 37.2% | 17.8% | -84.2% (active) | -41.8% (active) | -81.7% (active) | 41.2% | – |
| Cc1ccc2nc(-c3c(CCCO)noc3N)[nH]c(=O)c2c1 | 105% | 113% | 82.2% | 113% | 96% | 99.6% | 104% | 100% | 112% | – |
| CCCCCCC[C@@H](O)CC(=O)N[C@H](CCCCN)C(=O)N[C@H](Cc1c[nH]c2ccccc12)C(=O)NC(CCCCN)C(=O)N[C@H](CC(C)C)C(=O)N[C@H](Cc1ccccc1)C(=O)N[C@H](CCCCN)C(=O)N[C@H](CCCCN)C(=O)N[C@H](CC(C)C)C(=O)N1CCCC1C(=O)N[C@H](CCCCN)C(=O)N[C@H](Cc1ccccc1)C(=O)N[C@H](CC(C)C)C(=O)N[C@H](Cc1c[nH]cn1)C(=O)N[C@H](CC(C)C)C(=O)N[C@H](C)C(=O)N[C@H](CCCCN)C(=O)N[C@H](CCCCN)C(=O)N[C@H](Cc1ccccc1)C(=O)O (stereo not given in full) | -40.3% (active) | -52.7% (active) | -62.3% (active) | -46.4% (active) | -55.3% (active) | – | -39.2% (active) | -38.6% (active) | -39.8% (active) | -60.5% (active) |
| COc1ccc(/C=C/C(=O)c2ccc(NC(=O)CN3CCN(c4cc5c(cc4F)c(=O)c(C(=O)O)cn5C4CC4)CC3)cc2)cc1 | 108% | 114% | 89.2% | 94.7% | 92.4% | 94% | 93.2% | 76.9% | 106% | – |
| CCCCCCc1nc2c(c(C)nn2-c2ccccc2)c2c1CCCCC2 | 108% | 100% | 105% | 99.9% | 94.1% | – | 101% | 98.2% | 107% | 102% |
| Cc1sc(N=Nc2ccc(N(C)C)cc2)[n+]([O-])c1C | 100% | 103% | 82.5% | 99.5% | 95.2% | – | – | 102% | 102% | 99% |
| COc1ccc(NC(=O)CSc2nc3ccccc3c(=O)n2Cc2cc(OC)c(OC)c(OC)c2)cc1 | 89.5% | 110% | 66.3% | 95.8% | 85.1% | 87.5% | 74.2% | 94.5% | 94% | – |
| Oc1ccc(N=Cc2ccccc2)cc1 | 82% | 105% | 105% | 98.8% | 68.3% | 83.4% | 97.5% | 95.3% | 113% | – |
| COc1ccc(S(=O)(=O)Nc2cc(/C=C\c3cc(OC)c(OC)c(OC)c3)cc(OC)c2OC)cc1OC | 24.1% | 13.6% | -4.59% (active) | 40% | 34.3% | 23.7% | 37.3% | – | 52.5% | – |
| Nc1nc(-c2cc3ccccc3o2)cc(=O)c(=O)[nH]1 | 103% | 99.7% | 102% | 86.6% | 97.7% | 90.4% | 94.6% | 98.6% | 112% | – |
| O=C1CCC/C=C\C[C@H]2C=CC(=O)/C2=C/C[C@H](C/C=C\CC(F)(F)F)O1 | -5.57% (active) | -28.9% (active) | 68.7% | 11.3% | -42.5% (active) | -90.7% (active) | -12.1% (active) | -88.2% (active) | -28.6% (active) | – |
| Nc1nc(Cl)c2c(ncn2Cc2ccc(CCl)cc2)n1 | 84.9% | 91% | 100% | 93.2% | 77.6% | 70.3% | 78.4% | 69.7% | 101% | – |
| O=S(=O)(NCCNc1cc(-c2cn(-c3ccccc3)nc2-c2ccccc2)ccn1)c1ccc(F)cc1 | 74.2% | 88.3% | 77.4% | 92.5% | 47.6% | – | 89.4% | 78.5% | 104% | 72.7% |
| Cc1cc(Nc2nc(C(=O)Nc3ccccc3)nc3ccccc23)n[nH]1 | 29.5% | 84.7% | -0.848% (active) | 97.3% | 51.2% | 59.2% | 59.9% | – | 69.5% | – |
| C#CCC1(c2ccc(F)c(F)c2)NS(=O)(=O)c2ccccc21 (stereo not given) | 103% | 82.9% | 99.1% | 108% | 91.8% | 103% | 106% | 98% | 121% | – |
| O=C(NCCCN1CCN(CCCNC(=O)C2CCCCC2)CC1)C1CCCCC1 | 97.5% | 108% | 88.7% | 107% | 91.3% | 105% | 98.3% | 101% | 99.7% | – |
| Cc1cc(C)c(NC(=O)c2sc3nc4c(cc3c2N)CN(Cc2ccccc2)CC4)c(C)c1 | 21.7% | 7.19% (active) | 7.64% (active) | 42.9% | 22% | – | 24.5% | 38.7% | 57.1% | 32.9% |
| COc1cccc2nc(Nc3ccc(NC(=O)c4ccc5ncccc5c4)cc3)ccc12 | 51.5% | 63.3% | 80.8% | 90.3% | 52.3% | 80.7% | 97.4% | 84.6% | 73.8% | – |
| COc1ccc(-n2c(C)cc(-c3ccccc3)c2C)cc1 | 37.9% | 12.4% | 41.2% | 69.6% | 31.7% | -3.53% (active) | 52.2% | 42.1% | 58.1% | – |
| Nc1cccc2c1CN(C1CCC(=O)NC1=O)C2=O (stereo not given) | 105% | 101% | 88.4% | 88.9% | 91% | – | 114% | 99.8% | 111% | 97% |
| Cc1sc2nc(CSc3nnc(-c4ccco4)o3)[nH]c(=O)c2c1C | 90.7% | 118% | 108% | 106% | 102% | 97.5% | – | 99.2% | 110% | – |
| COc1cc(OC)c(C(=O)/C=C/c2ccc(C(F)(F)F)cc2)c(OC)c1 | 29.4% | 26.9% | 30% | 57.5% | 54.5% | 62.2% | – | 32.4% | 67.4% | – |
| CCCCCCCCCCCCOB(OCCCCCCCCCCCC)OCCCCCCCCCCCC | 105% | 105% | 118% | 106% | 98.5% | 102% | 104% | 89.7% | 108% | – |
| COc1ccc(/C=C(\C#N)c2ccc([N+](=O)[O-])cc2)c2ccccc12 | 75.7% | 76.8% | -16% (active) | 24.3% | 62.5% | 74.9% | 37.1% | 70.2% | 59.2% | – |
